Data taken from PubChem BioAssay.
The source made the active and inactive calls. Unless noted, how the calls were made is not given here.

Tests used:
[1] = HepG2 liver cancer cell viability effects, profiling panel, resazurin fluorescence, 24 h, PK04 Diversity Set (AID 1172); details: higher = more signal
[2] = basal S. cerevisiae growth modulation, no modifier, primary screen, OD600, strain BY4716, 24 h, basal condition (AID 1173); details: OD600, 24 h, higher = more signal, called active from +8 up or from −8 down
[3] = MM1S myeloma cell viability, profiling panel, resazurin fluorescence, basal, 24 h, PK04 Diversity Set (AID 1174); details: higher = more signal, called active from +8 up or from −8 down;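 further: MM1S multiple myeloma cell line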
[4] = target: Dihydroorotate dehydrogenase (quinone), mitochondrial (Plasmodium falciparum (isolate 3D7)) (UniProt Q08210); experiment: PfDHODH enzyme inhibitors, primary screen, biochemical, C-terminal His tag, absorbance 600 nm (AID 1175); details: DCIP absorbance 600 nm, higher = more signal, called active from +8 up or from −8 down;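 further: recombinant parasite enzyme with a five histidine tag at its C terminus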
Dihydroorotate dehydrogenase (quinone), mitochondrial (Plasmodium falciparum (isolate 3D7)), sequence (Q08210 whole entry, looked up): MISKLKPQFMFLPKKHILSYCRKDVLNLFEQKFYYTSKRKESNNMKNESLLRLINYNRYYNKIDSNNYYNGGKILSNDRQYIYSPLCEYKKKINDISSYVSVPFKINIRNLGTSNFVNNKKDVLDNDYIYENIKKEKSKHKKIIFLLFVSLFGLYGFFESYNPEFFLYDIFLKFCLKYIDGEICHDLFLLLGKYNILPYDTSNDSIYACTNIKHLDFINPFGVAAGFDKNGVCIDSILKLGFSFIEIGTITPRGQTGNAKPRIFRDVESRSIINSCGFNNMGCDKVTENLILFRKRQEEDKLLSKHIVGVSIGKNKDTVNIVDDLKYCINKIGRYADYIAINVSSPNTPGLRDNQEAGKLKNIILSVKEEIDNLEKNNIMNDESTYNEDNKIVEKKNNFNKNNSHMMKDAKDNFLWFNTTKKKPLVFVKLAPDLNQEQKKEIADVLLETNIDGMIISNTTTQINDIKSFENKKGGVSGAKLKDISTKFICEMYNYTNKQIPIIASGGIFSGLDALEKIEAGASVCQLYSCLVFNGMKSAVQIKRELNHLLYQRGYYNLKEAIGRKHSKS

[5] = P. aeruginosa biofilm formation inhibitors, primary screen, strain PAO1, LB-PBS medium, absorbance 600 nm (AID 1176); details: P. aeruginosa PAO1 growth/biofilm, A600, 12 h; higher = more signal
[6] = S. cerevisiae RM11-1a growth modifiers, primary screen, strain RM11-1a, OD600, basal, 24 h (AID 1177); details: OD600, 24 h, higher = more signal, called active from +8 up or from −8 down;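 further: cultures grown under basal conditions with no added stressor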
[7] = E. coli acrAB mutant growth effects, primary screen, E. coli filamentation inducers, strain DRC39, OD650, 24 h (AID 1178); details: higher = more signal, called active from +8 up or from −8 down;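 further: growth measured as culture turbidity by optical density at 650 nm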
[8] = E. coli acrAB mutant growth effects, primary screen, E. coli filamentation inducers, strain DRC39, OD650, 48 h (AID 1179);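 further: screen aims at cell division blockers that make cells filament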; details: E. coli DRC39 delta-acrAB growth, higher = more signal, called active from +8 up or from −8 down
[9] = RPMI8226 myeloma cell viability, profiling panel, resazurin fluorescence, basal, 24 h, PK04 Diversity Set (AID 1180); details: higher = more signal;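 further: RPMI8826 multiple myeloma cell line at 5000 cells per well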
[10] = target: E3 ubiquitin-protein ligase XIAP (Homo sapiens) (UniProt P98170); experiment: XIAP binders, primary screen, biophysical, small-molecule microarray, fluorescence 635 nm (AID 1181); details: small-molecule microarray binding, higher = more signal;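 further: score merges 667 nm emission and signal to noise over triplicate slides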
E3 ubiquitin-protein ligase XIAP (Homo sapiens), sequence (P98170 whole entry, looked up): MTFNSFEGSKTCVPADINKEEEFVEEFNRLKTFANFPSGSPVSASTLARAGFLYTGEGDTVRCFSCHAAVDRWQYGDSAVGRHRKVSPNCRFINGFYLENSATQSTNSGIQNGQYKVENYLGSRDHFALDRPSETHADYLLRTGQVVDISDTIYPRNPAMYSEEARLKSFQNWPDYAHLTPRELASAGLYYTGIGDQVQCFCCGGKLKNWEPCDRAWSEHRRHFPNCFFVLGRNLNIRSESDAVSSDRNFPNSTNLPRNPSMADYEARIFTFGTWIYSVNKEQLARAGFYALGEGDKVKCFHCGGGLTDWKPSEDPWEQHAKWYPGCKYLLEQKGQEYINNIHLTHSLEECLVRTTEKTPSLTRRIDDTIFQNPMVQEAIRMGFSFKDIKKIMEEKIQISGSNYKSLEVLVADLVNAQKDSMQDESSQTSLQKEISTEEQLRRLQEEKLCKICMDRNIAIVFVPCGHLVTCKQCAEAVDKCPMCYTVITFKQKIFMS

[11] = tested on: XIP peptide (Xip251-270) binding; experiment: small-molecule binders of XIP peptide, primary screen, biochemical, small-molecule microarray, fluorescence 635/667 nm, 0.1 µg/mL protein (AID 1182); details: fluorescent protein binding, 635 nm, higher = more signal, called active from +8 up or from −8 down
[12] = tested on: XIP peptide (Xip251-270); experiment: small-molecule binders of XIP peptide, primary screen, biochemical, small-molecule microarray, fluorescence 635/667 nm, 0.5 µg/mL protein (AID 1183); details: small-molecule microarray binding, fluorescence 635 nm; higher = more signal
[13] = Plasmodium falciparum growth inhibition, primary screen, strain 3D7, DAPI fluorescence, 100 nL (AID 1184);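 further: parasites grown inside human red blood cells in medium with human serum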; details: P. falciparum 3D7 growth, 3 d, higher = more signal
[14] = target: Homeobox protein Hox-A13 (Mus musculus) (UniProt Q62424); experiment: inhibitors of HoxA13-DNA binding, primary screen, biochemical, fluorescence polarization, labeled oligonucleotide (AID 1185); details: 15 min, higher = more signal, called active from +8 up or from −8 down
Homeobox protein Hox-A13 (Mus musculus), sequence (Q62424 whole entry, looked up): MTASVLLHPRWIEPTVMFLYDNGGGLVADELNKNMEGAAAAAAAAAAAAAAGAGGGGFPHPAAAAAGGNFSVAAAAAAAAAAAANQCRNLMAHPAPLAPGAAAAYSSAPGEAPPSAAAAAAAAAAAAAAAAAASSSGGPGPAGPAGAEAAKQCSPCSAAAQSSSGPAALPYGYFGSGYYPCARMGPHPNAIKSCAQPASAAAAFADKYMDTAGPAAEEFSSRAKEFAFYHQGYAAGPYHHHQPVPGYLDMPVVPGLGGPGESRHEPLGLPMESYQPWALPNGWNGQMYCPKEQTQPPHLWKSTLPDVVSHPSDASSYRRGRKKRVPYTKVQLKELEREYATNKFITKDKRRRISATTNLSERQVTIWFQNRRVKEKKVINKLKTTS

[15] = inhibitors of hydroxyurea-induced Chk1 phosphorylation, primary screen, imaging, HeLa, phospho-Chk1 antibody, percent positive cells (AID 1186); details: hydroxyurea-induced phospho-Chk1 immunofluorescence imaging, higher = more signal
[16] = inhibitors of hydroxyurea-induced Chk1 phosphorylation, primary screen, imaging, HeLa, phospho-Chk1 nuclear intensity (AID 1187); details: hydroxyurea-induced phospho-Chk1 immunofluorescence imaging, higher = more signal

Row | SMILES | z-score [1] | z-score [2] | z-score [3] | composite z-score [4] | z-score [5] | z-score [6] | z-score [7] | z-score [8] | z-score [9] | composite z-score [10] | composite z-score [11] | composite z-score [12] | z-score [13] | z-score [14] | z-score [15] | z-score [16]
1 | C[C@H]1NC(=O)[C@@]23C(=O)N[C@@H](Cc4ccccc4)C2[C@H](C)[C@@]2(C)O[C@H]2C3/C=C/C/C=C\CNC(=O)[C@@H]2CCCN2C1=O (stereo not given in full) | 0.23 | -0.704 (inactive) | 0.607 (inactive) | -1.43 (inactive) | -0.0126 (inactive) | -0.0532 (inactive) | 0.901 (inactive) | 0.534 (inactive) | 1.14 | 0.0049 | 0.091 (inactive) | 0.667 | 0.91 | -3.78 (inactive) | 0.237 (inactive) | 0.087 (inactive)
2 | O=C1C2C=CC(C(O)c3cc(C(F)(F)F)cc(C(F)(F)F)c3)N(n3cnnc3)C2C(=O)N1Cc1ccccc1 (stereo not given) | -0.064 | -1.01 (inactive) | -0.497 (inactive) | 0.861 (inactive) | 0.933 (inactive) | 1.09 (inactive) | 0.375 (inactive) | 0.589 (inactive) | -0.394 | 0.0945 | -0.0242 (inactive) | 0.662 | -1.06 | -2.95 (inactive) | 0.506 (inactive) | 0.135 (inactive)
3 | O=C1C[C@@](C(=O)NCC(F)(F)F)(c2ccc([N+](=O)[O-])cc2)[C@@H](c2ccc(CO)cc2I)N1C1CCCCC1 | -0.0199 | -0.805 (inactive) | 0.233 (inactive) | -0.277 (inactive) | 0.609 (inactive) | 0.195 (inactive) | -0.218 (inactive) | -0.182 (inactive) | -0.589 | -0.0172 | 0.469 (inactive) | 0.778 | -1.26 | -4.99 (inactive) | -0.171 (inactive) | 0.187 (inactive)
4 | COc1cc2c(cc1O)C(c1cccs1)N(C)CC2 (stereo not given) | -0.493 | 1.11 (inactive) | -1.55 (inactive) | -8.08 (active) | 0.282 (inactive) | -0.225 (inactive) | 0.34 (inactive) | 0.597 (inactive) | -0.468 | 0.0682 | -0.721 (inactive) | 0.594 | -1.12 | -3.91 (inactive) | -0.428 (inactive) | -0.628 (inactive)
5 | NC(=O)NCC#Cc1ccc2c(c1)[C@]1(C(=O)N2)[C@H](c2ccccc2OCCO)N2[C@H](c3ccccc3)[C@H](c3ccccc3)OC(=O)[C@H]2[C@@H]1C(=O)Nc1nc2ccccc2s1 | 0.851 | 1.21 (inactive) | 0.528 (inactive) | -1.12 (inactive) | 2.29 (inactive) | 2.16 (inactive) | 0.525 (inactive) | 0.24 (inactive) | 0.744 | -0.102 | 0.213 (inactive) | 0.324 | -1.89 | 1.61 (inactive) | 0.164 (inactive) | 0.212 (inactive)
6 | COc1ccc(CCNC(=O)[C@@]2(Sc3ccc(C)cc3)CC(=O)N(C(C)C)[C@@H]2c2ccc(CO)cc2I)cc1 | 0.104 | -1.77 (inactive) | -1.63 (inactive) | 0.0834 (inactive) | 0.196 (inactive) | -0.894 (inactive) | -0.246 (inactive) | -0.126 (inactive) | -2.47 | 0.0374 | 0.427 (inactive) | 0.368 | -1.01 | -2.89 (inactive) | 0.332 (inactive) | 0.404 (inactive)
7 | C=CCC(OC(C)=O)[C@@H]1[C@@H](N(Cc2cccc3ccccc23)C(=O)c2ccc(-c3ccccc3)cc2)c2cc(OCCCO)ccc2N1C(=O)c1ccc2ccccc2c1 (stereo not given in full) | 0.256 | 1.04 (inactive) | 0.163 (inactive) | -0.149 (inactive) | 0.845 (inactive) | 0.132 (inactive) | 0.0986 (inactive) | 0.295 (inactive) | 1.23 | 0.0463 | -0.176 (inactive) | 0.0439 | -1.55 | -1.35 (inactive) | 0.145 (inactive) | -0.0284 (inactive)
8 | O=C1c2ccccc2[C@](Cc2ccccc2I)(C(=O)NCCN2CCOCC2)[C@H](c2ccc(CO)cc2)N1C1CCCCC1 | -0.16 | -1.21 (inactive) | -0.526 (inactive) | -0.119 (inactive) | 0.531 (inactive) | 0.358 (inactive) | 0.29 (inactive) | 0.205 (inactive) | -0.954 | 0.0623 | 0.45 (inactive) | 0.652 | -1.79 | -5.61 (inactive) | 0.16 (inactive) | -6.65 (inactive)
9 | CC1(C)C2C=C(C(O)C3C=CC4C(=O)NC(=O)C4N3Nc3ccc(Cl)cc3Cl)C[C@@H]1C2 (stereo not given in full) | -2.13 | -7.58 (inactive) | -1.9 (inactive) | 0.356 (inactive) | 1.55 (inactive) | 0.84 (inactive) | -0.274 (inactive) | -1.08 (inactive) | -1.79 | -0.0769 | 1.15 (inactive) | 0.231 | 0.665 | -4.45 (inactive) | 0.955 (inactive) | 0.327 (inactive)
10 | C=CC[C@]1(C(=O)NCCCOC)N=C(c2ccc(OCCCO)cc2)O[C@H]1c1ccccc1CN=[N+]=[N-] | 0.127 | -0.024 (inactive) | -0.266 (inactive) | -0.339 (inactive) | 0.978 (inactive) | -0.755 (inactive) | -0.161 (inactive) | -0.347 (inactive) | -0.257 | -0.0134 | 0.967 (inactive) | 0.763 | -2.52 | -5.11 (inactive) | 0.14 (inactive) | -0.0062 (inactive)
